# Experimental data reported in the supplement of paper PMC10849652.
# Of roughly 8,800 targets only a part is listed; those with a hit were picked by preference. About 0.5% of all pairs of compound and target were hits. Values without a mark were called inactive.
# Assays:
# Assay in all cases: log2 fold change, soluble protein after heating vs DMSO (PISA); higher = thermal stabilisation; K562 lysate, 10 uM; active = over 0.2 and 3.5 SD of the protein, either way, in both replicates (recomputed)
# [1] = compound: Cc1cn(-c2cc(NC(=O)c3ccc(C)c(Nc4nccc(-c5cccnc5)n4)c3)cc(C(F)(F)F)c2)cn1 [nilotinib]
# How it was run: (§1)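 Pellets of K562 cells were dounce-homogenised in PBS pH 7.4 with 1 mM MgCl2, and the crude extract was held at 1 mg/mL protein for a 30 min treatment with 10 μM compound. Aliquots were heated for 3 min over 48°C-58°C and pooled before NP-40 was added to 0.5% at 4°C. The supernatant from 21,000xg for 90 min was quantified by TMTpro 16plex LC-MS/MS with channel sums equalised. Values are reported from duplicates as log-two fold change in thermal stability relative to solvent controls.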
# [2] = compound: Cc1nc(Nc2n[nH]c3c2CN(C(=O)N[C@H](CN(C)C)c2ccccc2)C3(C)C)c2sccc2n1
# How it was run: as §1
# [3] = compound: Cc1nc(Nc2ncc(C(=O)Nc3c(C)cccc3Cl)s2)cc(N2CCN(CCO)CC2)n1 [dasatinib]
# How it was run: as §1
# [4] = compound: Cc1ncc(-c2ccnc(Nc3ccc(S(C)(=O)=O)cc3)n2)n1C(C)C
# How it was run: as §1
# [5] = compound: Cn1cc(-c2ccc3c(c2)CCN3C(=O)Cc2cccc(C(F)(F)F)c2)c2c(N)ncnc21
# How it was run: as §1
# [6] = compound: Cn1cc(CNCC2CCN(c3ncc(C(=O)NO)cn3)CC2)c2ccccc21 [quisinostat]
# How it was run: as §1
# [7] = compound: Cn1cncc1[C@@](N)(c1ccc(Cl)cc1)c1ccc2c(c1)c(-c1cccc(Cl)c1)cc(=O)n2C [tipifarnib]
# How it was run: as §1
# [8] = compound: NC(=O)Nc1cc(-c2cccc(F)c2)sc1C(=O)N[C@H]1CCCNC1
# How it was run: as §1
# [9] = compound: NC(=O)c1cnc(N[C@@H]2CCCC[C@@H]2N)nc1Nc1cccc(-n2nccn2)c1
# How it was run: as §1
# [10] = compound: NC1(c2ccc(-c3nc4ccn5c(=O)[nH]nc5c4cc3-c3ccccc3)cc2)CCC1
# How it was run: as §1
# [11] = compound: NCC(=O)Nc1ccc(-n2nc(C(F)(F)F)cc2-c2ccc3c(ccc4ccccc43)c2)cc1
# How it was run: as §1
# [12] = compound: O=C(CCCCCCC(=O)Nc1ccccc1)NO [vorinostat]
# How it was run: as §1
# [13] = compound: O=C(O)c1ccc2c(c1)nc(Nc1cccc(Cl)c1)c1ccncc12 [silmitasertib]
# How it was run: as §1
# [14] = compound: O=C1NC(=O)C(c2cnc3ccccn23)=C1c1cn2c3c(cc(F)cc13)CN(C(=O)N1CCCCC1)CC2
# How it was run: as §1
# [15] = compound: c1cn2cc(-c3ccc4cn[nH]c4c3)nc(Nc3ccc(N4CCOCC4)cc3)c2n1 [entospletinib]
# How it was run: as §1
# Sequence of UniProt Q14807 (Q14807 whole entry, looked up): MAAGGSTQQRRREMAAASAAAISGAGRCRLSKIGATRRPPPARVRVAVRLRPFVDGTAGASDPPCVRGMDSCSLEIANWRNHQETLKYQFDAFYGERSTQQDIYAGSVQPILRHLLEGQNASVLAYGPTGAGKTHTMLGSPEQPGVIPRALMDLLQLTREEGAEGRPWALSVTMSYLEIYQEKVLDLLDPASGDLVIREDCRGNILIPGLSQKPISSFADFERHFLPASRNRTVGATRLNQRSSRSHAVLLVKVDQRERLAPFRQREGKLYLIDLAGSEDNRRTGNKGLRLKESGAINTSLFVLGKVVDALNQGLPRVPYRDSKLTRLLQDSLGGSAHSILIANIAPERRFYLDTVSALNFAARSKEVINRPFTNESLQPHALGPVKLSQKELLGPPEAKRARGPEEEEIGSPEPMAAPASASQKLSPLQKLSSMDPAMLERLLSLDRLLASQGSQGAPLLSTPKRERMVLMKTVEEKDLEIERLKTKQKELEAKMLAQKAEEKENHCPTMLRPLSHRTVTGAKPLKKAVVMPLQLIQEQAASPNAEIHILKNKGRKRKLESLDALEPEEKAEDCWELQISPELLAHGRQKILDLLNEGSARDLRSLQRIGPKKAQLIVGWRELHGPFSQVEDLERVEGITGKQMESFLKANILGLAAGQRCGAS
# Sequence of UniProt Q96T76 (Q96T76 whole entry, looked up): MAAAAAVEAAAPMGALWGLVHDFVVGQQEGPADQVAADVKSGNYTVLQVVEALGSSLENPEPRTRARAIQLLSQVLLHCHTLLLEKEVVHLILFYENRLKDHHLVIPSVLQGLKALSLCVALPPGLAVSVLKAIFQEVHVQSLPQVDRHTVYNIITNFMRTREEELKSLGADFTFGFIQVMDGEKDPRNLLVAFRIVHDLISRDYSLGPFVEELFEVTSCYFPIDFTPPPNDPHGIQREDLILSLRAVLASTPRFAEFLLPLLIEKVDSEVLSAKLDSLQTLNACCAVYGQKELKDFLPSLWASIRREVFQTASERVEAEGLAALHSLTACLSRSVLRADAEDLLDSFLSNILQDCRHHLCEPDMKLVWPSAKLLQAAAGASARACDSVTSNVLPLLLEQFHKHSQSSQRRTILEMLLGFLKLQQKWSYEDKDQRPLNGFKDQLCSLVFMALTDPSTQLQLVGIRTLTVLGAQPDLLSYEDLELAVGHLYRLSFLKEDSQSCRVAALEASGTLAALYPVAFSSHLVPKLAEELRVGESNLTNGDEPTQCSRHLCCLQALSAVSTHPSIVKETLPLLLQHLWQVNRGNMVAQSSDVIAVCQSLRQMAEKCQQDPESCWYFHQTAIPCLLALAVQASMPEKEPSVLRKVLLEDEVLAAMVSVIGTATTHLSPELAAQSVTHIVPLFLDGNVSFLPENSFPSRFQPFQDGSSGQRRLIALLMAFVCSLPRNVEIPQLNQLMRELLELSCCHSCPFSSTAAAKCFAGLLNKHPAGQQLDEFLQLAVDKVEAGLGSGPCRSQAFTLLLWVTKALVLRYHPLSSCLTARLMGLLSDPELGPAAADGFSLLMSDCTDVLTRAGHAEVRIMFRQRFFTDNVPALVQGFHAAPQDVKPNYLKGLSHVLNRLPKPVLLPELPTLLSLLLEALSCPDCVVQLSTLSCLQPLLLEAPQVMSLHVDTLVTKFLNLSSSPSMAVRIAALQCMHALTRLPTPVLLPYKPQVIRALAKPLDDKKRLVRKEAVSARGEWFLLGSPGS
# Sequence of UniProt O94822 (O94822 whole entry, looked up): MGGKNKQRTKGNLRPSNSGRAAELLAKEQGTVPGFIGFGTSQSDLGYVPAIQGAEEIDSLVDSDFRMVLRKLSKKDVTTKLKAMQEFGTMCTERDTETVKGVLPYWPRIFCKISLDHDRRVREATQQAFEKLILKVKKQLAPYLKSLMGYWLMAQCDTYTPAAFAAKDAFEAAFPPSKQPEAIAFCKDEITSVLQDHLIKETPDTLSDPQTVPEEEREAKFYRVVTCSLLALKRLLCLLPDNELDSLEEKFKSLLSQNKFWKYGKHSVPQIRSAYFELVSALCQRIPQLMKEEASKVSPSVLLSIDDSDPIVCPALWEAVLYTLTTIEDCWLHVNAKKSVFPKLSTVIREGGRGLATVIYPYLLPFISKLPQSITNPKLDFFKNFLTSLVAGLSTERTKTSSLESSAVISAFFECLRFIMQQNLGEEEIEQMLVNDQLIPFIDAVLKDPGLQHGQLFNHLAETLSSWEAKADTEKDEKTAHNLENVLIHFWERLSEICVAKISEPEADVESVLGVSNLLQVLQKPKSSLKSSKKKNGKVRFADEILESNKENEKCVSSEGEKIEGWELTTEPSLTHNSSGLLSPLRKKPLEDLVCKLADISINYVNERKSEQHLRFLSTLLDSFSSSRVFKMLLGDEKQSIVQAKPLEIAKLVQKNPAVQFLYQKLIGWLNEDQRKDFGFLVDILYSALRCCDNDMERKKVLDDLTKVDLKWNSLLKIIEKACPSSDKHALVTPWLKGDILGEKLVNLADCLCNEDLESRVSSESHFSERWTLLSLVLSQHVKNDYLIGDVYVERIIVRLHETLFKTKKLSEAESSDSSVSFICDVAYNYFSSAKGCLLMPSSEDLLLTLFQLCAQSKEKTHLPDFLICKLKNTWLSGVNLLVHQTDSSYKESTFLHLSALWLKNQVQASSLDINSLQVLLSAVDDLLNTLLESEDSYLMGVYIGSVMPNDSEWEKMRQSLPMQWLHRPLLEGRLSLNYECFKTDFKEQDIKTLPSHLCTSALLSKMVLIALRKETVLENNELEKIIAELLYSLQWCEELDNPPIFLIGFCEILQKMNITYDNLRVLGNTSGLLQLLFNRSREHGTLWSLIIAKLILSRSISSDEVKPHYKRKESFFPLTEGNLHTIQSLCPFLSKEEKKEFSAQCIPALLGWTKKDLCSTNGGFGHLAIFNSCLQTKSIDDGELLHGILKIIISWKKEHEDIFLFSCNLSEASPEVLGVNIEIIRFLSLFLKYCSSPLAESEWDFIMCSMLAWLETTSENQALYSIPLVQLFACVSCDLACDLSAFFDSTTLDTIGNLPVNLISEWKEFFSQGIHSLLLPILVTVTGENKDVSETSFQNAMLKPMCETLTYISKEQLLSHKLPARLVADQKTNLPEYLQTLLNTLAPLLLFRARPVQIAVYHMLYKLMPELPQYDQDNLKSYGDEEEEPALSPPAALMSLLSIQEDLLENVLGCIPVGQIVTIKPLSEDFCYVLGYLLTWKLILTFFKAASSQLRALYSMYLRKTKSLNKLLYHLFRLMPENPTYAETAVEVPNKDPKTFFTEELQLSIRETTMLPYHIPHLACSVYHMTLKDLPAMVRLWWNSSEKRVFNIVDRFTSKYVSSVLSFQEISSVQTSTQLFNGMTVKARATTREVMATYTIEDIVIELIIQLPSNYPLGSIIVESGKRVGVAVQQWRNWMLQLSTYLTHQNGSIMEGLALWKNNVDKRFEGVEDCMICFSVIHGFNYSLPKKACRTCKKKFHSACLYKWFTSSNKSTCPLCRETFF
# Sequence of UniProt Q9BTE3 (Q9BTE3 whole entry, looked up): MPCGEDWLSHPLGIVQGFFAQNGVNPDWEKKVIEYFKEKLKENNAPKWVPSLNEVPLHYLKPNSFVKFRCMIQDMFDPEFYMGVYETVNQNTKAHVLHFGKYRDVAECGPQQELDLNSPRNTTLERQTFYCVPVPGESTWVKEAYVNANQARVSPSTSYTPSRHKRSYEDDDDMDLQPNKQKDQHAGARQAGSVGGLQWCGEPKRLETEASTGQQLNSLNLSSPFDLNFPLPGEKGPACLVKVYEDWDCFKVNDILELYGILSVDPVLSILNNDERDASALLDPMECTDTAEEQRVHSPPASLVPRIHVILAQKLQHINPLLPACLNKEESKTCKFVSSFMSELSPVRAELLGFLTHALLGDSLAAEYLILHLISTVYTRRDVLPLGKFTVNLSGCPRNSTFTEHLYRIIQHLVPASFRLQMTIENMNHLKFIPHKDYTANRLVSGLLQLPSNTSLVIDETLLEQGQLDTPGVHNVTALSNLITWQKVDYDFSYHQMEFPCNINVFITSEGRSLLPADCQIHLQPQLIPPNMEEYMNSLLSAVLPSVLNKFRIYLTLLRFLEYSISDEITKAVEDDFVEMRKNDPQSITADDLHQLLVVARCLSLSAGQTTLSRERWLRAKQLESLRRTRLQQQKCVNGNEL
# Sequence of UniProt Q13601 (Q13601 whole entry, looked up): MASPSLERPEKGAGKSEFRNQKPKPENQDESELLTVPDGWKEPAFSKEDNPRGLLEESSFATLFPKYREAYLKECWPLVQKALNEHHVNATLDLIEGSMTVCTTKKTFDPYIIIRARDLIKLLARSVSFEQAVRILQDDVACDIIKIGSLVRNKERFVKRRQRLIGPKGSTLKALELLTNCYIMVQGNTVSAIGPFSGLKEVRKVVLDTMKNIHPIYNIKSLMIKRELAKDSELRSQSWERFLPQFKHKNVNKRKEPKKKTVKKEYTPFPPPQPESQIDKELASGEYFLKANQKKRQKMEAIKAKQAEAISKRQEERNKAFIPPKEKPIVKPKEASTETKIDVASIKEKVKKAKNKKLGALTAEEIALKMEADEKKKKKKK
# Sequence of UniProt Q9BVC4 (Q9BVC4 whole entry, looked up): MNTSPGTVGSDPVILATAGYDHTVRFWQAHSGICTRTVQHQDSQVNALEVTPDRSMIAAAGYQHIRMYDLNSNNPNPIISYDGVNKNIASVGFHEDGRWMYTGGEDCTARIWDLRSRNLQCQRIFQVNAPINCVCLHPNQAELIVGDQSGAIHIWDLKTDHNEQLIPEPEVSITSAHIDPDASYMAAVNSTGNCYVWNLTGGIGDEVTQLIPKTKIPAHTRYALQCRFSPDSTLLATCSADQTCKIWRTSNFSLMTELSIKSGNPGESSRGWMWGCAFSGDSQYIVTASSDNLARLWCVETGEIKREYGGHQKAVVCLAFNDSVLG
# Sequence of UniProt P14174 (P14174 whole entry, looked up): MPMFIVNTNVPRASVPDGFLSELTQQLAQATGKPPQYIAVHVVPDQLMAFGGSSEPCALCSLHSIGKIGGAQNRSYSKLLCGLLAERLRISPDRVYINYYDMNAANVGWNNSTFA
Target,log2 fold change [1],log2 fold change [2],log2 fold change [3],log2 fold change [4],log2 fold change [5],log2 fold change [6],log2 fold change [7],log2 fold change [8],log2 fold change [9],log2 fold change [10],log2 fold change [11],log2 fold change [12],log2 fold change [13],log2 fold change [14],log2 fold change [15]
MAP2K2 (UniProt P36507),-0.03,0.205,0.445 (active),0.065,-0.031,0,-0.006,0.495 (active),0.033,-0.002,-0.031,-0.088,0.099,0.032,0.04
MMS19 isoform 8 (UniProt Q96T76),-0.014,0.019,-0.043,0.018,-0.011,-0.056,-0.002,0.053,0.014,0.004,0.057,-0.372 (active),0.054,0.029,0.024
LUC7L (UniProt Q9NQ29),-0.027,-0.113,-0.032,-0.047,0.023,0.22,0.033,-0.207,-0.014,0.032,0.003,0.136,-0.126,-0.016,-0.019
MORC3 (UniProt Q14149),0.001,0.012,0.006,-0.015,0.046,-0.018,-0.01,0.037,-0.017,-0.004,0.008,-0.303 (active),-0.01,0.005,0.009
MACO1 (UniProt Q8N5G2),-0.003,0.017,-0.092,0.066,0.004,0.042,0.042,0.033,-0.02,0.054,0.081,0.028,-0.003,-0.003,0.005
MAP4 (UniProt P27816),-0.002,-0.001,0.013,0.016,-0.036,-0.001,0.012,-0.034,-0.011,-0.003,0.017,0.092,-0.023,0.016,0.005
MAP2K3 isoform 3 (UniProt P46734),-0.001,-0.004,-0.021,0.021,0.059,-0.055,-0.093,0.034,-0.03,0.131,-0.033,-0.577 (active),0.149,0.025,0.072
MAPKAPK3 (UniProt Q16644),-0.024,0.077,0.023,-0.058,0.016,0.01,0.017,0.021,0.013,0.009,-0.063,-0.43 (active),-0.001,0.162,-0.049
MICU1 isoform 3 (UniProt Q9BPX6),0.01,-0.044,-0.02,-0.015,0.027,0.002,-0.015,-0.026,0.06,-0.021,-0.085,-0.133,0.065,-0.003,-0.019
MAP2K5 (UniProt Q13163),0.019,-0.086,-0.229,-0.143,0.079,-0.152,-0.015,0.925 (active),0.035,-0.048,-0.111,-0.293,-0.123,0.023,0.065
MLH1 (UniProt P40692),0,0.014,-0.007,0.03,0.031,-0.043,0.005,0.061,0.067,-0.046,0.04,-0.312 (active),0.025,0.005,0.022
MPDZ (UniProt O75970),-0.097,0.245,-0.082,-0.059,-0.049,-0.084,0.328,-0.057,-0.041,0.112,0.058,-0.59 (active),0.066,0.177,-0.111
MAPK8 isoform 3 (UniProt P45983),0.051,-0.007,0.054,0.326 (active),0.07,-0.139,0.006,0.093,0.115,-0.062,0.064,-0.395 (active),0.007,0.038,-0.039
MAT2B (UniProt Q9NZL9),0.002,-0.014,-0.023,-0.024,-0.007,0.021,0.02,-0.005,0.04,0.009,0.019,0.103,0.005,0.021,0.024
MAST4 (UniProt O15021),-0.078,0.114,0.001,0.08,0.04,0.104,0.012,0.073,0.021,0.059,-0.073,-0.381,0.281,-0.025,0.018
MOCS1 isoform 8 (UniProt Q9NZB8),0.188,-0.03,0.074,0.227,-0.013,-0.082,-0.231,0.093,0.021,-0.033,-0.1,0.06,-0.018,-0.111,-0.051
MCMBP isoform 2 (UniProt Q9BTE3),0.152,-0.039,0.099,-0.144,-0.099,-0.076,0.066,-0.041,0.082,-0.118,-0.153,-0.413,-0.092,0.064,-0.654
MGAT5 (UniProt Q09328),0.035,0.01,-0.005,0.012,0.002,0.051,-0.02,-0.019,0.022,-0.003,0.054,0.139,-0.014,0.013,0.063

Target,log2 fold change [1],log2 fold change [2],log2 fold change [3],log2 fold change [4],log2 fold change [5],log2 fold change [6],log2 fold change [7],log2 fold change [8],log2 fold change [9],log2 fold change [10],log2 fold change [11],log2 fold change [12],log2 fold change [13],log2 fold change [14],log2 fold change [15]
MLST8 (UniProt Q9BVC4),-0.011,-0.006,0.046,0.079,-0.041,-0.058,0.076,0.043,-0.065,-0.067,0.006,-0.357 (active),0.104,0.046,0.043
KIF22 (UniProt Q14807),0.041,-0.021,-0.023,-0.029,-0.055,-0.451 (active),-0.015,0.081,-0.023,-0.171,0.069,0.158,-0.128,0.156,0.001
KIF15 (UniProt Q9NS87),-0.038,-0.003,-0.03,0.052,0.044,-0.058,0.008,0.003,0.011,0,0.017,-0.136,0.02,0.004,-0.024
MOSPD2 (UniProt Q8NHP6),0.054,-0.146,0.006,-0.009,0.015,-0.096,0.089,-0.034,-0.043,-0.026,-0.364 (active),0.039,0.071,-0.02,-0.074
KPNA2 (UniProt P52292),-0.051,-0.002,-0.041,0.018,0.039,-0.01,-0.023,0.026,0.039,-0.05,-0.014,-0.376 (active),0.018,0.009,0.019
LYSMD3 (UniProt Q7Z3D4),-0.096,-0.293,-0.083,0.171,-0.068,-0.037,0.352 (active),-0.022,0.057,0.023,0.01,0.095,-0.022,-0.029,0.028
KIF2C (UniProt Q99661),0.013,0.009,-0.021,0.002,0.028,-0.068,0.003,0.035,-0.01,-0.005,0.003,-0.464 (active),0.028,0.012,0.024
MRPL15 (UniProt Q9P015),0.011,-0.034,0.004,-0.028,-0.008,-0.022,0.012,0.005,0.012,-0.181,0.068,0.137,-0.071,-0.02,-0.061
MAPKAPK5 (UniProt Q8IW41),-0.003,0.056,0.011,0.064,0.024,-0.222,-0.065,0.519 (active),-0.006,-0.006,-0.012,0.07,0.002,0.052,0.028
MIPEP (UniProt Q99797),0.002,0.024,0.005,-0.008,0.031,0.45 (active),0.033,-0.016,0.01,0.054,0.005,-0.043,0.007,-0.021,-0.028
MARK2 (UniProt E9PC69),0.019,0.034,-0.03,0.012,-0.047,0.031,-0.019,-0.065,0.002,-0.183,0.026,-0.167,0.486 (active),0.006,0.153
MRPL46 (UniProt Q9H2W6),-0.036,0.039,0.016,0.064,0.03,-0.034,0.05,0.03,-0.023,0.035,0.021,-0.21,0.155,0.036,-0.049
KSR1 (UniProt Q8IVT5),0,-0.04,-0.106,0.056,0.057,-0.015,-0.116,0.069,0.051,0.003,0.029,-0.49 (active),0.081,0.031,-0.025
KRR1 (UniProt Q13601),-0.057,0.058,-0.014,0.006,0.012,-0.336 (active),-0.039,0.018,0.022,-0.08,0.013,0.02,0.013,0.101,0.011
LTN1 isoform 3 (UniProt O94822),0.006,-0.007,-0.086,-0.009,0.014,-0.023,-0.002,0.044,-0.016,-0.027,0.057,-0.58 (active),0.04,0.028,0.034
LRIF1 (UniProt Q5T3J3),-0.147,0.086,0.047,0.022,-0.011,0,0.057,-0.008,-0.163,-0.056,0.079,0.082,-0.11,-0.024,0.001
MIF (UniProt P14174),0.036,-0.042,0.001,-0.007,-0.009,0.058,0.061,0.035,0,0.033,0.048,-0.055,0.065,-0.009,0.064
MAP3K4 (UniProt Q9Y6R4),0.003,0.206,0.485 (active),0.095,0.132,-0.078,-0.015,0.203,0.045,-0.021,-0.025,-0.524 (active),0.229,-0.025,-0.045
